Source: PubChem BioAssay (NCI)
Compounds without any hit were thinned out: in the full panel of roughly 79,000, 15% have a hit. Activity calls are given as the source filed them. Cut-off read from the data, not from the text of the source: active = growth inhibition above about 70%; inactive = the rest.

Test: NCI Yeast Anticancer Drug Screen. Data for the rad50 strain (AID 155);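 note: 0% = growth of vehicle-only cultures of the same strain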
Conditions: S. cerevisiae rad50 strain growth inhibition; at 50.0 µM; stronger effect = higher value
Procedure, shortened: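 Relative growth inhibition (compound vs vehicle) was measured in yeast with a defined repair-gene alteration.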
With `OCCSCc1cc(Cl)cc(Cl)c1O` the growth inhibition was 56% (inactive). In the case of `CC(=O)Nc1ccccc1C(O)(c1ccccc1)c1ccccc1`, the growth inhibition is reported as 14.4% (inactive). In the case of `Cc1cc(N=Nc2ccccc2C)c(N)cc1N`, the growth inhibition is reported as 99.2% (active). In the case of `O=C(Nc1ccc(Cl)cc1)Nc1nnc(/C=C/c2ccc(Cl)c(Cl)c2)o1`, the growth inhibition is reported as -6.15% (inactive). With `CCCCCCCCCCCC(=O)OCCOC(=O)CCCCCCCCCCC` the growth inhibition was -5.95% (inactive). In the case of `CCN(C(C)=O)c1ccc2c(c1)Cc1ccccc1-2`, the growth inhibition is reported as 97.2% (active). For `O=[N+]([O-])c1cccn2nc(C3OC(CO)C(O)C3O)nc12` (stereo not drawn), the growth inhibition was -11.2% (inactive). With `Oc1cc(CNCc2ccccc2)c(O)c(CNCc2ccccc2)c1` the growth inhibition was -4% (inactive). In the case of `N#CSC#Cc1ccc(C#CSC#N)cc1`, the growth inhibition is reported as 30.6% (inactive). In the case of `O=C(O)/C=C/C(=O)NNc1nc2ccccc2s1`, the growth inhibition is reported as 23.1% (inactive). With `COc1ccc2c(c1)[n+]([O-])c(-c1ccc(C)cc1)c(N)[n+]2[O-]` the growth inhibition was 99.4% (active). For `C=CCc1cc([N+](=O)[O-])ccc1O`, the growth inhibition was 76.5% (active). In the case of `CC(C)C1=CC23CCC4C(C)(C(=O)O)CCCC4(C)C2CC1c1c(O)ccc(O)c13` (stereo not drawn), the growth inhibition is reported as 99.3% (active). For `NC(=O)C(CCc1cccc2ccccc12)c1ccccc1` (stereo not drawn), the growth inhibition was 98.8% (active). In the case of `CC(CO)CCC(=O)C(C)C1C(=O)CC2CC3CC(O)CCC3(C)CC21C` (stereo not drawn), the growth inhibition is reported as 83.2% (active). With `Oc1c(Cl)cc(Cl)cc1/C=C1\C=Nc2ccccc21` the growth inhibition was 2.75% (inactive). For `CCCC(C(=O)OCCN1CCCC1(C)C)C1CCCC1` (stereo not drawn), the growth inhibition was 41% (inactive). For `OCCN1CCN(CCCN2c3cc(Cl)ccc3Sc3ccsc32)CC1`, the growth inhibition was 98.5% (active). For `O=C(O)/C=C/c1ccc2c(c1)CCCC2`, the growth inhibition was 90.1% (active). In the case of `CC(NNC(=S)N1CCCC1)c1ccc2ccccc2n1` (stereo not drawn), the growth inhibition is reported as 98% (active). For `c1cc(CCSSCCc2ccncc2)ccn1`, the growth inhibition was 27.5% (inactive). With `CCOC(=O)C(N=Nc1ccc(Br)c(C)c1)C(C)=O` (stereo not drawn) the growth inhibition was 92.2% (active). In the case of `N#CC(C(=O)CCCC(=O)Nc1cccc([N+](=O)[O-])c1)c1cccc2ccccc12` (stereo not drawn), the growth inhibition is reported as 32.5% (inactive). For `Cc1ccc(S(=O)(=O)NNC(=O)c2sc(-c3nc(C)c(C(=O)NNS(=O)(=O)c4ccc(C)cc4)s3)nc2C)cc1`, the growth inhibition was 7.3% (inactive). In the case of `Nc1nc(Cl)cc(Nc2ccc(Cl)c(Cl)c2)n1`, the growth inhibition is reported as 72.8% (active). In the case of `CN(C)C=Nc1c2ccccc2nc2ccccc12`, the growth inhibition is reported as 71.1% (active). With `Cc1cc(N=[N+]=[N-])c2cc(C3CCCCC3)ccc2n1` the growth inhibition was 96.5% (active). With `CCN(CC)C(=O)CCCCC(=O)OC(C)C` the growth inhibition was -2.2% (inactive). In the case of `CC12CCC(C(Br)(Br)C1=O)C2(C)C` (stereo not drawn), the growth inhibition is reported as 40.6% (inactive). For `CCCCCCCCN(CCCCCCCC)C(=O)C(C)O` (stereo not drawn), the growth inhibition was 98.7% (active). With `O=C1C=CC(=O)C1=Cc1ccc(Cl)c(Cl)c1` the growth inhibition was 98.8% (active). With `COc1ccc([N+](=O)[O-])cc1NC(=O)Nc1ccc(C(=O)OCC(C)C)cc1` the growth inhibition was 48.8% (inactive). With `CCOC(=O)n1c2ccccc2c(=O)n1CCO` the growth inhibition was 97.5% (active). With `CC(=O)OC12CCC3C4CC=C5CC(O)CCC5(C)C4C(=O)C3C1(C)N1CC(C)CC(O)C1C2C` (stereo not drawn) the growth inhibition was 74.5% (active). For `Cc1cccnc1NC(=S)Nc1ccccc1Cl`, the growth inhibition was 89.5% (active). For `CS(=O)(=O)OCCN(CCOS(C)(=O)=O)c1ccc(C=Nc2ccc(-c3cnc(-c4ccc(Cl)cc4)s3)cc2)c(Cl)c1`, the growth inhibition was 90% (active). With `CC1(Cc2ccccc2)CCCC(C=O)C1=O.[Cu+2]` (stereo not drawn) the growth inhibition was 66.5% (inactive). With `C[N+]1(c2ccccc2)C=C(c2ccccc2)SC1=S` (stereo not drawn) the growth inhibition was 67.8% (inactive). For `CC12CCC3c4cc(O)ccc4CCC3C1CCC2O` (stereo not drawn), the growth inhibition was 50.2% (inactive).

Test: NCI Yeast Anticancer Drug Screen. Data for the mec2-1 strain (AID 157)
Conditions: S. cerevisiae mec2-1 strain, at 5.0 µM (retest, dose inferred, filed as 0.5), stronger effect = higher value
Procedure, shortened: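 Cells of the genetically defined mec2-1 yeast strain are incubated with test compound. Inhibition of growth is calculated against vehicle-treated controls.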
For `OCCSCc1cc(Cl)cc(Cl)c1O`, the growth inhibition was -12% (inactive). For `CC(=O)Nc1ccccc1C(O)(c1ccccc1)c1ccccc1`, the growth inhibition was -5% (inactive). For `Cc1cc(N=Nc2ccccc2C)c(N)cc1N`, the growth inhibition was -11% (inactive). With `O=C(Nc1ccc(Cl)cc1)Nc1nnc(/C=C/c2ccc(Cl)c(Cl)c2)o1` the growth inhibition was 1% (inactive). With `CCCCCCCCCCCC(=O)OCCOC(=O)CCCCCCCCCCC` the growth inhibition was -1% (inactive). In the case of `CCN(C(C)=O)c1ccc2c(c1)Cc1ccccc1-2`, the growth inhibition is reported as -3% (inactive). For `O=[N+]([O-])c1cccn2nc(C3OC(CO)C(O)C3O)nc12` (stereo not drawn), the growth inhibition was -3% (inactive). In the case of `Oc1cc(CNCc2ccccc2)c(O)c(CNCc2ccccc2)c1`, the growth inhibition is reported as 17% (inactive). With `N#CSC#Cc1ccc(C#CSC#N)cc1` the growth inhibition was 100% (active). For `O=C(O)/C=C/C(=O)NNc1nc2ccccc2s1`, the growth inhibition was -9% (inactive). For `COc1ccc2c(c1)[n+]([O-])c(-c1ccc(C)cc1)c(N)[n+]2[O-]`, the growth inhibition was 22% (inactive). In the case of `C=CCc1cc([N+](=O)[O-])ccc1O`, the growth inhibition is reported as 1% (inactive). In the case of `CC(C)C1=CC23CCC4C(C)(C(=O)O)CCCC4(C)C2CC1c1c(O)ccc(O)c13` (stereo not drawn), the growth inhibition is reported as 75% (active). With `NC(=O)C(CCc1cccc2ccccc12)c1ccccc1` (stereo not drawn) the growth inhibition was -10% (inactive). With `CC(CO)CCC(=O)C(C)C1C(=O)CC2CC3CC(O)CCC3(C)CC21C` (stereo not drawn) the growth inhibition was -2% (inactive). In the case of `Oc1c(Cl)cc(Cl)cc1/C=C1\C=Nc2ccccc21`, the growth inhibition is reported as -11% (inactive). With `CCCC(C(=O)OCCN1CCCC1(C)C)C1CCCC1` (stereo not drawn) the growth inhibition was 10% (inactive). For `OCCN1CCN(CCCN2c3cc(Cl)ccc3Sc3ccsc32)CC1`, the growth inhibition was 0% (inactive). With `O=C(O)/C=C/c1ccc2c(c1)CCCC2` the growth inhibition was -8% (inactive). For `CC(NNC(=S)N1CCCC1)c1ccc2ccccc2n1` (stereo not drawn), the growth inhibition was 6% (inactive). For `c1cc(CCSSCCc2ccncc2)ccn1`, the growth inhibition was 1% (inactive). With `CCOC(=O)C(N=Nc1ccc(Br)c(C)c1)C(C)=O` (stereo not drawn) the growth inhibition was -7% (inactive). For `N#CC(C(=O)CCCC(=O)Nc1cccc([N+](=O)[O-])c1)c1cccc2ccccc12` (stereo not drawn), the growth inhibition was 18% (inactive). With `Cc1ccc(S(=O)(=O)NNC(=O)c2sc(-c3nc(C)c(C(=O)NNS(=O)(=O)c4ccc(C)cc4)s3)nc2C)cc1` the growth inhibition was 2% (inactive). In the case of `Nc1nc(Cl)cc(Nc2ccc(Cl)c(Cl)c2)n1`, the growth inhibition is reported as -2% (inactive). For `CN(C)C=Nc1c2ccccc2nc2ccccc12`, the growth inhibition was 23% (inactive). With `Cc1cc(N=[N+]=[N-])c2cc(C3CCCCC3)ccc2n1` the growth inhibition was 8% (inactive). For `CCN(CC)C(=O)CCCCC(=O)OC(C)C`, the growth inhibition was -2% (inactive). With `CC12CCC(C(Br)(Br)C1=O)C2(C)C` (stereo not drawn) the growth inhibition was 17% (inactive). In the case of `CCCCCCCCN(CCCCCCCC)C(=O)C(C)O` (stereo not drawn), the growth inhibition is reported as -2% (inactive). In the case of `O=C1C=CC(=O)C1=Cc1ccc(Cl)c(Cl)c1`, the growth inhibition is reported as 100% (active). With `COc1ccc([N+](=O)[O-])cc1NC(=O)Nc1ccc(C(=O)OCC(C)C)cc1` the growth inhibition was 3% (inactive). In the case of `CCOC(=O)n1c2ccccc2c(=O)n1CCO`, the growth inhibition is reported as -16% (inactive). With `CC(=O)OC12CCC3C4CC=C5CC(O)CCC5(C)C4C(=O)C3C1(C)N1CC(C)CC(O)C1C2C` (stereo not drawn) the growth inhibition was 10% (inactive). In the case of `Cc1cccnc1NC(=S)Nc1ccccc1Cl`, the growth inhibition is reported as 12% (inactive). For `CS(=O)(=O)OCCN(CCOS(C)(=O)=O)c1ccc(C=Nc2ccc(-c3cnc(-c4ccc(Cl)cc4)s3)cc2)c(Cl)c1`, the growth inhibition was -3% (inactive). With `CC1(Cc2ccccc2)CCCC(C=O)C1=O.[Cu+2]` (stereo not drawn) the growth inhibition was 0% (inactive). With `C[N+]1(c2ccccc2)C=C(c2ccccc2)SC1=S` (stereo not drawn) the growth inhibition was 25% (inactive). In the case of `CC12CCC3c4cc(O)ccc4CCC3C1CCC2O` (stereo not drawn), the growth inhibition is reported as -4% (inactive).
